Unmarked numbers belong to inactive results.

One experiment concerns Madurella mycetomatis MM55. The experiment in a line: growth relative to untreated control; higher = less inhibition, active = 20 or less. Particulars: 25 µM. The procedure: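 Hyphal fragments of M. mycetomatis MM55 or F. senegalensis CBS197.79 in RPMI 1640/MOPS were exposed to each MMV COVID Box or Global Health Priority Box compound at 100 or 25 µM for 7 days at 37 °C. Viability was read with MTS (490 nm, M. mycetomatis) or resazurin (600 nm, F. senegalensis), background-corrected with a medium-only control and expressed as % growth relative to the untreated growth control. Inhibition of more than 80% was taken as growth inhibition.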
On to `O=C(Nc1cccc(Cl)c1)c1ccnc(N2CCC(N3CCCC3)CC2)c1`, for which the growth is 73.7%.

Consider `CN1CCC[C@@H]1CCO[C@](C)(c1ccccc1)c1ccc(Cl)cc1`, for which the growth was 11.1% (active).

For the compound `CC(C)(C)Nc1ncc2nc(Nc3cc(Cl)cc(C(F)(F)F)c3)n([C@H]3C[C@H](N)C3)c2n1`, the growth is 7.82% (active).

Consider `CCN(CC)CCNC(=O)c1ccc(NC(=O)c2cc3c(C)nn(-c4ccc(Cl)cc4)c3s2)cc1`, for which the growth is 59.2%.

In the case of `NC(=O)N1CCC(CC(=O)N2CCC([C@H]3c4ncc(Br)cc4CCc4cc(Cl)cc(Br)c43)CC2)CC1`, the growth was 3.17% (active).

Take `N#Cc1ccc(-c2n[nH]c3ccc(-c4n[nH]c(CC(F)(F)F)n4)cc23)cc1`: the growth was 109%.

With `CO[C@H]1C[C@H](O[C@H]2[C@H](C)O[C@@H](O[C@@H]3/C(C)=C/C[C@@H]4C[C@@H](C[C@]5(C=C[C@H](C)[C@@H](C6CCCCC6)O5)O4)OC(=O)[C@@H]4C=C(C)[C@@H](O)[C@H]5OC/C(=C\C=C\[C@@H]3C)[C@]54O)C[C@@H]2OC)O[C@@H](C)[C@@H]1O`, the growth was 101%.

`C[C@H](NC(=O)c1cc2nc(C(F)(F)F)ccc2[nH]1)c1ccccc1`: the growth was 86.1%.

`COc1ccc2cc1Oc1ccc(cc1)C[C@H]1c3cc(c(OC)cc3CCN1C)Oc1c(O)c(OC)cc3c1[C@@H](C2)N(C)CC3`: the growth was 5.48% (active).

`Fc1ccc([C@@H]2CCNC[C@H]2COc2ccc3c(c2)OCO3)cc1`: the growth is 5.94% (active).

`COc1ccc(-c2ccc3c(-c4ccc(F)cc4)cnc(N)c3c2)cn1`: the growth is 88.1%.

In the case of `FC(F)(F)c1ccnc(Nc2cn3cc(-c4ccc(N5CCOCC5)nc4)ccc3n2)n1`, the growth is 73.7%.

With `O=C(OI(OC(=O)C(F)(F)F)c1ccccc1)C(F)(F)F`, the growth was 89.9%.

Turning to `CCCCCOc1ccc(-c2ccc(-c3ccc(C(=O)N[C@H]4C[C@@H](O)[C@@H](O)NC(=O)[C@@H]5[C@@H](O)[C@@H](C)CN5C(=O)[C@H]([C@@H](C)O)NC(=O)[C@H]([C@H](O)[C@@H](O)c5ccc(O)cc5)NC(=O)[C@@H]5C[C@@H](O)CN5C(=O)[C@H]([C@@H](C)O)NC4=O)cc3)cc2)cc1`, the growth is 92.9%.

In the case of `COc1c(C)c2c(c(O)c1C/C=C(\C)CCC(=O)O)C(=O)OC2`, the growth is 88%.

As for `CN1CCC(N2CCC(NC(=O)c3cc4c(F)cccc4s3)CC2)CC1`, the growth was 131%.

As to `CN(C)C1CC(NC(=O)c2ccc(Nc3nccc(-c4ccc(Cl)c(C(F)(F)F)c4)n3)cc2)C1` (stereo not given), the growth is 7.71% (active).

As for `CN[C@@H]1[C@H](O)[C@H](NC)[C@H]2O[C@@]3(O)C(=O)C[C@@H](C)O[C@H]3O[C@@H]2[C@H]1O`, the growth was 99.5%.

As for `O=C(Nc1ccc([N+](=O)[O-])cc1Cl)c1cc(Cl)ccc1O`, the growth was 4.63% (active).

Take `Cc1nn(C2CCS(=O)(=O)C2)c(C)c1C1Nc2ccccc2C(=O)N1Cc1ccc2c(c1)OCO2` (stereo not given): the growth is 82.2%.

The same experiment, now with this note: 100 µM.
On to `O=C(Nc1cccc(Cl)c1)c1ccnc(N2CCC(N3CCCC3)CC2)c1`, for which the growth is 5.81% (active).

For the compound `CN1CCC[C@@H]1CCO[C@](C)(c1ccccc1)c1ccc(Cl)cc1`, the growth is 4.37% (active).

For the compound `CC(C)(C)Nc1ncc2nc(Nc3cc(Cl)cc(C(F)(F)F)c3)n([C@H]3C[C@H](N)C3)c2n1`, the growth is 5.73% (active).

Regarding `CCN(CC)CCNC(=O)c1ccc(NC(=O)c2cc3c(C)nn(-c4ccc(Cl)cc4)c3s2)cc1`, the growth is 108%.

With `NC(=O)N1CCC(CC(=O)N2CCC([C@H]3c4ncc(Br)cc4CCc4cc(Cl)cc(Br)c43)CC2)CC1`, the growth was 11.2% (active).

As to `N#Cc1ccc(-c2n[nH]c3ccc(-c4n[nH]c(CC(F)(F)F)n4)cc23)cc1`, the growth is 114%.

On to `CO[C@H]1C[C@H](O[C@H]2[C@H](C)O[C@@H](O[C@@H]3/C(C)=C/C[C@@H]4C[C@@H](C[C@]5(C=C[C@H](C)[C@@H](C6CCCCC6)O5)O4)OC(=O)[C@@H]4C=C(C)[C@@H](O)[C@H]5OC/C(=C\C=C\[C@@H]3C)[C@]54O)C[C@@H]2OC)O[C@@H](C)[C@@H]1O`, for which the growth is 125%.

For the compound `C[C@H](NC(=O)c1cc2nc(C(F)(F)F)ccc2[nH]1)c1ccccc1`, the growth is 56.8%.

Regarding `COc1ccc2cc1Oc1ccc(cc1)C[C@H]1c3cc(c(OC)cc3CCN1C)Oc1c(O)c(OC)cc3c1[C@@H](C2)N(C)CC3`, the growth is 5.12% (active).

As to `Fc1ccc([C@@H]2CCNC[C@H]2COc2ccc3c(c2)OCO3)cc1`, the growth was 3.06% (active).

For the compound `COc1ccc(-c2ccc3c(-c4ccc(F)cc4)cnc(N)c3c2)cn1`, the growth was 38.6%.

Consider `FC(F)(F)c1ccnc(Nc2cn3cc(-c4ccc(N5CCOCC5)nc4)ccc3n2)n1`, for which the growth is 132%.

Consider `O=C(OI(OC(=O)C(F)(F)F)c1ccccc1)C(F)(F)F`, for which the growth was 182%.

On to `CCCCCOc1ccc(-c2ccc(-c3ccc(C(=O)N[C@H]4C[C@@H](O)[C@@H](O)NC(=O)[C@@H]5[C@@H](O)[C@@H](C)CN5C(=O)[C@H]([C@@H](C)O)NC(=O)[C@H]([C@H](O)[C@@H](O)c5ccc(O)cc5)NC(=O)[C@@H]5C[C@@H](O)CN5C(=O)[C@H]([C@@H](C)O)NC4=O)cc3)cc2)cc1`, for which the growth is 54.2%.

Take `COc1c(C)c2c(c(O)c1C/C=C(\C)CCC(=O)O)C(=O)OC2`: the growth is 94.6%.

On to `CN1CCC(N2CCC(NC(=O)c3cc4c(F)cccc4s3)CC2)CC1`, for which the growth is 46.6%.

On to `CN(C)C1CC(NC(=O)c2ccc(Nc3nccc(-c4ccc(Cl)c(C(F)(F)F)c4)n3)cc2)C1` (stereo not given), for which the growth is 6.2% (active).

As to `CN[C@@H]1[C@H](O)[C@H](NC)[C@H]2O[C@@]3(O)C(=O)C[C@@H](C)O[C@H]3O[C@@H]2[C@H]1O`, the growth was 71.3%.

As to `O=C(Nc1ccc([N+](=O)[O-])cc1Cl)c1cc(Cl)ccc1O`, the growth was 4.72% (active).

In the case of `Cc1nn(C2CCS(=O)(=O)C2)c(C)c1C1Nc2ccccc2C(=O)N1Cc1ccc2c(c1)OCO2` (stereo not given), the growth is 91.4%.

Values taken from the supplement of paper PMC11172423.
